Measured values from the OligoGym collection.

target: L1TD1; assay: pooled miR-30 sensor sort-seq; sequence = guide strand; conditions: shRNA
Further: reference of the scale not given here.

| Sequence | sensor-assay potency score (higher = more potent) |
| --- | --- |
| TACTTCTCAAGTTTTCTTCTGT | 0.707 |
| ATTTGCTGAAACTCTGTCCTAC | 0.491 |
| TTAAATCTAATACCGGAGCTAT | -1.12 |
| TTGATCTTCTAGACTGTCTATT | -0.179 |
| TTTGATCTTCTAGACTGTCTAT | -0.16 |
| TTGAATTTCCATTAAGACCTTA | 0.102 |
| ATCATTACTATTGTATTCGTTA | -0.576 |
| TCTTTCTTCAAGTATGTCCATT | -0.922 |
| TTCTTTGACAAATTCATCCTCT | 0.858 |
| TATTTCTCCAGCTCTATGCTTT | -0.459 |

target: LAMA2; assay: as above; conditions: shRNA

| Sequence | sensor-assay potency score (higher = more potent) |
| --- | --- |
| TTACATAATAGGCCTGTCCAGT | -0.57 |
| TACATCTTTAGCTGTGTCGTTG | -0.19 |
| TTACATATCAGACAGGAGCCAG | -0.545 |
| TAAATGTCAACTGTCCTCCTAC | 0.301 |
| TTTATTGTAATTCTTCTTCAGG | -0.611 |
| TTGAGTTTATCTATTAGCCGGT | 0.45 |
| TTAAGTAACAATACATTAGTAT | -0.0119 |
| TTTGTGAGCAAACATCATCAAG | -1.56 |
| TTTGAGTTTATCTATTAGCCGG | -0.671 |
| TATCCAAGAAGTCTTCTCGGGT | -0.905 |
| TTGATTGCAGATTCGACACTGC | 0.517 |
| TAGTTTATTGTAATTCTTCTTC | -0.313 |

target: LAMB3; assay: as above; conditions: shRNA

| Sequence | sensor-assay potency score (higher = more potent) |
| --- | --- |
| TATTTTTTCAAACTGCTCCCTC | 0.433 |
| TTTTTTGACTTTGAGTTGCTGG | 0.33 |
| TTTGCATCTAGGATCCGGGAGG | -1.03 |
| TCTGACATCTTCCTCCATCTGG | -0.297 |
| TTTGACTTTGAGTTGCTGGAAT | -0.395 |
| TAGGTCACAGCGCTCTCCCTGC | -0.878 |
| TCTTGAAGCTGGAATCTCCTGT | 0.664 |
| TTCTGCAGAACAGTAGCTGAGT | -0.497 |
| TAGGCTGTGCTCAGCATCCGGA | -0.616 |
| TTACTAGCTACACACCAGGGGT | -0.82 |
| TCTTCTGCAGAACAGTAGCTGA | -1.16 |
| TTATTCTCTCAAATCCCTCTTG | -0.105 |

target: LAMB4; assay: as above; conditions: shRNA

| Sequence | sensor-assay potency score (higher = more potent) |
| --- | --- |
| TTAGCTGTTTAACTTTTCCTAA | -0.989 |
| TTTGTCTTCTAACAGAGTCATG | -1.42 |
| TTTGTTAGTCCTGTAGTGCTTG | 0.084 |
| TTCACTTATACTTTCGATCTGA | 0.249 |
| TAGTCCTGTAGTGCTTGTCTTA | -1.22 |
| TTCAACACAGTTGTGAAGCTGA | 0.732 |
